The values that follow come from PubChem BioAssay (NCI).

This is part of a sample that, as a whole, favours compounds with a hit. Of some 83,000 tested, about 20% had one in any assay.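 Each cell line was grown in a 96-well plate and treated with one concentration of compound for 48 hours. Values below 10 were considered active.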 A number with no mark means an inactive call. Activity calls are given as the source filed them.

What all share (experiment): NCI-60 one-dose screen, 48 h (100 = growth as untreated, 0 = no growth, -100 = all killed)
One assay concerns NCI-H23 lung. Particulars: 10 µM unless noted.
In the next assay the test system is NCI-H226 lung. Particulars: 10 µM unless noted.
A further assay deals with NCI-H322M lung. Particulars: 10 µM unless noted.
The subject of the next assay is HOP-62 NSCLC. Particulars: 10 µM unless noted.
A further assay relates to NCI-H460 lung. Particulars: 10 µM unless noted.
The next assay has as its system HOP-92 NSCLC. Particulars: 10 µM.
The test system of a further assay is NCI-H522 lung. Particulars: 10 µM unless noted.
The test system of another assay is A549/ATCC NSCLC. Particulars: 10 µM unless noted.
For a further assay, the system named is 786-0 renal. Conditions: 10 µM unless noted.
The subject of a further assay is COLO 205 colon. Conditions: 10 µM unless noted.
A further assay has as its system DU-145 prostate. Particulars: 10 µM unless noted.
The next assay concerns K-562 leukemia. Conditions: 10 µM unless noted.
In the next assay the test system is MALME-3M melanoma. Particulars: 10 µM unless noted.
For the next assay, the system named is MDA-MB-231 breast. Particulars: 10 µM unless noted.
The subject of another assay is SF-268 CNS. Conditions: 10 µM unless noted.
For the next assay, the system named is SF-295 CNS. Particulars: 10 µM unless noted.
In another assay the test system is SF-539 CNS. Conditions: 10 µM unless noted.
The subject of the next assay is UACC-257 melanoma. Conditions: 10 µM unless noted.

In the case of `COc1ccc(Cn2cc3c(c2-c2cc(OC)c(OC)c(OC)c2)CCc2c(CN4CCOCC4)noc2-3)cc1`, the growth in the assay on NCI-H23 lung is 9.12% (active); in the assay with NCI-H226 lung it was 57.9%; in the assay on NCI-H322M lung, 52.7%; in the assay with HOP-62 NSCLC it was 45%; in the assay on NCI-H460 lung it was 8.85% (active); with HOP-92 NSCLC, 100%. Besides, the growth with NCI-H522 lung was 12.3%; in the assay with A549/ATCC NSCLC it was 32.9%; in the assay on 786-0 renal it was 55.4%; in the assay on COLO 205 colon it was 14.9%; in the assay on DU-145 prostate, 20%; in the assay on K-562 leukemia, 12.6%. For the same compound, the growth was 43.3% with MALME-3M melanoma; 31.8% with MDA-MB-231 breast; 47.7% in the assay on SF-268 CNS; 13.3% in the assay with SF-295 CNS; 3.49% (active) with SF-539 CNS; 73.4% with UACC-257 melanoma.
With `COc1c(N2CC3CCCNC3C2)c(F)cc2c(=O)c(C(=O)N/N=C/c3ccc(N(C)C)cc3)cn(C3CC3)c12` (centres undefined), the growth is 69.1% in the assay on NCI-H23 lung; 98.5% in the assay with NCI-H226 lung; 93.6% in the assay with NCI-H322M lung; 91.9% in the assay on HOP-62 NSCLC; 78.3% in the assay with NCI-H460 lung; 69.5% with HOP-92 NSCLC. For the same compound, the growth is 73% in the assay on NCI-H522 lung; 88.7% with A549/ATCC NSCLC; 37.7% with 786-0 renal; 104% with COLO 205 colon; 73.6% in the assay with DU-145 prostate; -10% (active) in the assay on K-562 leukemia. Besides, the growth in the assay on MALME-3M melanoma is 92.9%; in the assay with MDA-MB-231 breast, 69.1%; with SF-268 CNS, 85.5%; with SF-295 CNS it was 95%; with SF-539 CNS, -8.68% (active); with UACC-257 melanoma, 106%.
Consider `NC(N)=Nc1ccc(Oc2cccc(NC(N)=Nc3ccc(Cl)c(C(F)(F)F)c3)c2)cc1`, for which the growth was 60.2% in the assay on NCI-H23 lung; 73% with NCI-H226 lung; 64.6% in the assay on NCI-H322M lung; 60.4% in the assay with HOP-62 NSCLC; 26.8% with NCI-H460 lung; 19.2% in the assay with HOP-92 NSCLC. In addition, the growth was 39.6% in the assay on NCI-H522 lung; 47.1% in the assay with A549/ATCC NSCLC; 81% with 786-0 renal; 24.3% in the assay on COLO 205 colon; 75.2% with DU-145 prostate; 31.7% in the assay on K-562 leukemia. The growth was 61.8% with MALME-3M melanoma; 61.3% in the assay on MDA-MB-231 breast; 21.9% in the assay with SF-268 CNS; 58.3% in the assay with SF-295 CNS; 49.3% with SF-539 CNS; 57% in the assay with UACC-257 melanoma.
`NC(N)=Nc1ccc(Oc2cccc(NC(N)=Nc3ccc(Cl)c(C(F)(F)F)c3)c2)cn1`: the growth with NCI-H23 lung is 39.4%; with NCI-H226 lung, 71.9%; in the assay with NCI-H322M lung, 37.9%; in the assay on HOP-62 NSCLC it was 52.1%; in the assay on NCI-H460 lung it was 19.9%; with HOP-92 NSCLC, -1.32% (active). Moreover, the growth with NCI-H522 lung is 9.96% (active); in the assay with A549/ATCC NSCLC it was 42.6%; in the assay with 786-0 renal it was 70.3%; with COLO 205 colon it was 22.7%; with DU-145 prostate, 63.7%; in the assay on K-562 leukemia it was 19.7%. Besides, the growth in the assay on MALME-3M melanoma was 57.9%; with MDA-MB-231 breast it was 43.8%; in the assay with SF-268 CNS, 19.6%; with SF-295 CNS it was 40.7%; in the assay with SF-539 CNS, 36.6%; in the assay with UACC-257 melanoma, 61.2%.
On to `COC(=O)C[Se]C(=O)Cc1c(C)n(C(=O)c2ccc(Cl)cc2)c2ccc(OC)cc12`, for which the growth was 11.5% in the assay on NCI-H23 lung; 52.8% in the assay on NCI-H226 lung; 44.7% in the assay with NCI-H322M lung; 25.4% with HOP-62 NSCLC; 16.3% in the assay with NCI-H460 lung; 53.2% in the assay with HOP-92 NSCLC. For the same compound, the growth with NCI-H522 lung is 44.8%; in the assay with A549/ATCC NSCLC it was 18.7%; in the assay with 786-0 renal, 83.3%; in the assay with COLO 205 colon, 49.5%; in the assay on DU-145 prostate it was 25.6%; in the assay with K-562 leukemia, 54%. Also, the growth is 46.5% with MALME-3M melanoma; 30.9% with MDA-MB-231 breast; 40.7% with SF-268 CNS; 9.86% (active) in the assay on SF-295 CNS; 39.9% in the assay on SF-539 CNS; 65.2% in the assay on UACC-257 melanoma.
`CC(Nc1c(C#N)cnc2ccc(-c3cnc(N)nc3)cc12)c1ccccc1` (centres undefined): the growth was 13.1% with NCI-H23 lung; 18.4% with NCI-H226 lung; 6.93% (active) with NCI-H322M lung; 10.6% in the assay on HOP-62 NSCLC; 13.1% with NCI-H460 lung; -17.3% (active) with HOP-92 NSCLC. Further, the growth was 7.27% (active) in the assay with NCI-H522 lung; 11.6% in the assay on A549/ATCC NSCLC; 12.2% in the assay with 786-0 renal; 24% in the assay on COLO 205 colon; 17.3% in the assay on DU-145 prostate; 22.5% with K-562 leukemia. The growth was 0.078% (active) in the assay on MALME-3M melanoma; 19.1% with MDA-MB-231 breast; 13.4% in the assay with SF-268 CNS; -17% (active) in the assay with SF-295 CNS; 2.6% (active) with SF-539 CNS; 34.1% with UACC-257 melanoma.
`Cc1nc(-c2ccccc2O)ccc1C(=O)N=Nc1c(O)[nH]c2ccc(Br)cc12`: the growth is 96.2% with NCI-H23 lung; 81.4% in the assay with NCI-H226 lung; 99.5% with NCI-H322M lung; 84.3% in the assay with HOP-62 NSCLC; 99.8% in the assay with NCI-H460 lung; 62.1% with HOP-92 NSCLC. Also, the growth in the assay with NCI-H522 lung was 97%; with A549/ATCC NSCLC it was 103%; in the assay on 786-0 renal it was 102%; in the assay with COLO 205 colon, 105%; with DU-145 prostate, 113%; in the assay on K-562 leukemia, 113%. The growth with MALME-3M melanoma is 85.4%; in the assay with MDA-MB-231 breast, 87.6%; with SF-268 CNS, 96.7%; in the assay with SF-295 CNS, 104%; in the assay with SF-539 CNS, 95.7%; in the assay with UACC-257 melanoma, 104%.
`CCCCCc1ccc(S(=O)(=O)Nc2cccc(-c3csc(NCCN4CCN(C)CC4)n3)c2)cc1`: the growth in the assay with NCI-H23 lung is 84%; with NCI-H226 lung, 96.7%; in the assay with NCI-H322M lung, 82.9%; in the assay with HOP-62 NSCLC, 89.4%; with NCI-H460 lung, -9.25% (active); in the assay with HOP-92 NSCLC it was 71.2%. Besides, the growth with NCI-H522 lung is 90.2%; in the assay with A549/ATCC NSCLC, 72.6%; with 786-0 renal, 60.3%; with COLO 205 colon it was 22.2%; in the assay with DU-145 prostate it was 74.3%; in the assay with K-562 leukemia it was 0.356% (active). Also, the growth in the assay on MALME-3M melanoma was -36.7% (active); in the assay with MDA-MB-231 breast, 64.3%; in the assay on SF-268 CNS, 80.9%; in the assay with SF-295 CNS, 107%; in the assay on SF-539 CNS, 76.4%; in the assay on UACC-257 melanoma, 38.1%.
